The values below come from PubChem BioAssay (EPA / NIEHS).

The structures appear in SMILES notation. Inconclusive results are not listed. Active and inactive are the calls of the source. How the source made its calls: active means hit-call score of the fitted dose curve at least 0.9, where 1 is the maximum; inconclusive means response in the unintended direction; inactive means score below 0.9.

The target of this assay is Nucleoli Translocation, AR (gene 367) (UniProt P10275). The experiment in a line: UPITT_HCI_U2OS_AR_TIF2_Nucleoli_Antagonist: University of Pittsburgh U2OS Androgen Receptor-Transcriptional Intermediary Factor 2 (AR-TIF2) Antagonism High Content Imaging Assay for Nucleoli Translocation (AID 2283997). From the text: UPITT_AR_TIF2_PPIB is a cell-based, high-content imaging assay that uses U2OS, a human osteosarcoma cell line, expressing a human androgen receptor fused to red fluorescent protein and the coactivator TIF2 fused to green fluorescent protein. UPITT_HCI_U2OS_AR_TIF2_Nucleoli_Antagonist is one of four assay components measured from the UPITT_AR_TIF2_PPIB assay. It is designed to make measurements of red fluorescence localized in the nucleolar region of the cell nucleus as detected with high-content fluorescent imaging.Data from the assay component UPITT_HCI_U2OS_AR_TIF2_Nucleoli_Antagonist was analyzed into 1 assay endpoint. This assay endpoint, UPITT_HCI_U2OS_AR_TIF2_Nucleoli_Antagonist, was analyzed in the positive analysis fitting direction relative to DHT as the baseline of activity. Using a type of binding reporter, measures of receptor for loss-of-signal activity can be used to understand the binding at the pathway-level as it relates to the gene AR.
Nucleoli Translocation, AR (gene 367), sequence (P10275 whole entry, looked up, the tested form may be a part): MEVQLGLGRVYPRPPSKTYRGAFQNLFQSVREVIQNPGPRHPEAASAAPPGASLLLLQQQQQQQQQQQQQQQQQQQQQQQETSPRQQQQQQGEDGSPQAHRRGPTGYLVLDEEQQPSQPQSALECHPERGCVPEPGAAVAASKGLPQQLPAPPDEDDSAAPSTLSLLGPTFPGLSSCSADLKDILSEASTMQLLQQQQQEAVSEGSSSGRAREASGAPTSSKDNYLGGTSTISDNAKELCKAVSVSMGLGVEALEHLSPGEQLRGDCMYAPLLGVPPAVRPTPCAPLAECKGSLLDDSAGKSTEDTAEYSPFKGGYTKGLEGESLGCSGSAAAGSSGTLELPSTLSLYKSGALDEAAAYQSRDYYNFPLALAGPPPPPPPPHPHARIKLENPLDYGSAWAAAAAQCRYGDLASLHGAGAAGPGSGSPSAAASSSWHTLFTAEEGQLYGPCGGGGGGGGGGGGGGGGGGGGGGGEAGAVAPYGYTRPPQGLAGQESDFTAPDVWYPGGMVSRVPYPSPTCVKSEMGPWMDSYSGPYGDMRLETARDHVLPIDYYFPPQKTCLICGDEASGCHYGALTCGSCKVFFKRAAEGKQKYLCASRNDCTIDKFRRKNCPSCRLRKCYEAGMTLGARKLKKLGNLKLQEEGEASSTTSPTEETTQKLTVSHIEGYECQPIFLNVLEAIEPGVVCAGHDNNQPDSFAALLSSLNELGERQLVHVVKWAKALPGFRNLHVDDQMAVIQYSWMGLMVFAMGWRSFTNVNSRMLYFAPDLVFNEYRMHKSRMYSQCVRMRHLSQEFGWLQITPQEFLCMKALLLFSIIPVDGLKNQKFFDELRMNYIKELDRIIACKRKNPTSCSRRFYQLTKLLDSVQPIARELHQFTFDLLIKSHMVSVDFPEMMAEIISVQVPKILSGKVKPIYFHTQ
Daughter plates containing 2 uL of 10 mM compounds in DMSO were prepared and replicated from the 384-well Library of Pharmacologically Active Compounds (LOPAC) master plates using the Bravo outfitted with a 384-well transfer head. Aluminum adhesive plate seals were applied with an Abgene Seal-IT 100 (Rochester, NY) plate sealer, and the plates were stored at -20 C in a Matrical MatriMinistore (Spokane, WA) automated compound storage and retrieval system. For screening, LOPAC daughter plates were withdrawn from -20C storage, thawed to ambient temperature, centrifuged 1-2 min at 50 g, and the plate seals were removed before the transfer of 98 uL of serum-free tissue culture medium (SFM) into wells using the BioTek Microflo liquid handler (BioTek, Winooski, VT) to generate a 200 uM intermediate stock concentration of library compounds (2.0% DMSO). The diluted compounds were mixed by repeated aspiration and dispensation using a 384-well P30 dispensing head on the Evolution P3 (EP3) liquid handling platform (PerkinElmer, Waltham, MA) and then 5 uL of diluted compounds was transferred to the wells of assay plates. In the LOPAC screen, compounds were individually tested at a final concentration of 20 uM (0.2% DMSO). After the diluted compounds had been transferred from the daughter plates to the primary HCS assay plates, aluminum adhesive plate seals were applied and the diluted daughter plates were stored frozen at -20C. To confirm active compounds identified in the primary screen, we withdrew the LOPAC daughter plates containing the 200 uM intermediate concentration of library compounds (2.0% DMSO) from -20C storage, thawed them to ambient temperature, centrifuged them for 1-2 min at 50 g, and removed the plate seals. A work list was generated to direct the Multiprobe Janus liquid handling platform (PerkinElmer) to cherry pick 75 uL from the wells of the diluted daughter plates that were flagged active in the primary screen and to reformat these into a 384-well plate hit confirmation daughter plate. Five microliters of primary HCS active compounds was then transferred into triplicate wells of assay plates using a 384-well P30 dispensing head on the Evolution P3 (EP3) liquid handling platform (PerkinElmer). […] Daughter plates containing 2 uL of the serially diluted compounds in DMSO were prepared and replicated from the 384-well serial dilution master plates using the Bravo outfitted with a 384-well transfer head. Aluminum adhesive plate seals were applied and plates were stored at -20C. […] The ImageXpress Ultra (IXU) platform (Molecular Devices LLC, Sunnyvale, CA) and The ImageXpress Micro (IXM) platform were used for imaging.
For `OCc1cccc(Oc2ccccc2)c1`, the compound was classed as inactive. For `CC1CCC(C(C)C)C(O)C1` (configuration not stated), the result was inactive.

As to `Nc1ccc(N)c2c1C(=O)c1ccccc1C2=O`, the result was inactive. The same measure, in the same setting: as for `CC(=O)O[C@H]1C[C@@H]2CC[C@@]1(C)C2(C)C`, the entry is “inactive”; as for `C[C@H]1O[C@@H](O[C@H]2[C@@H](O)C[C@H](O[C@H]3[C@@H](O)C[C@H](O[C@H]4CC[C@@]5(C)[C@H](CC[C@@H]6[C@@H]5C[C@@H](O)[C@]5(C)[C@@H](C7=CC(=O)OC7)CC[C@]65O)C4)O[C@@H]3C)O[C@@H]2C)C[C@H](O)[C@@H]1O`, “inactive”. By AC50 is commonly meant the concentration at which the activity in the assay is half-maximal. In the case of `CCCCCCCCC=CCCCCCCCC1=NCCN1CCO`, the concentration at half-maximal activity (AC50) was 93 µM (active). Same read-out and setting: as for `CCc1cc(Cc2cc(CC)cc(C(C)(C)C)c2O)c(O)c(C(C)(C)C)c1`, the figure is 62.2 µM (active). For `CCc1ccc(O)cc1`, the result was inactive.

With `CC(C=O)Cc1ccc(C(C)(C)C)cc1` (configuration not stated), the call was inactive. The same measure, in the same setting: as for `CC(=O)C1(C)CC2=C(CCCC2(C)C)CC1C` (configuration not stated), the entry is “inactive”; as for `CCOC(=O)[C@@H](C)Oc1ccc(Oc2nc3ccc(Cl)cc3o2)cc1`, “inactive”.

Regarding `CCCCC1CCC(O)CC1` (configuration not stated), the outcome was inactive. Still for that read-out and setting: as for `CC(C)CCCCCCc1ccc(OCCOCCO)cc1`, the entry is “inactive”; as for `BrCc1cccc(Oc2ccccc2)c1`, “inactive”. Consider `CCCCCCCCSCCO`, for which the AC50 was 59 µM (active). Turning to `CC(=O)O[C@@H]1CC2CCC1(C)C2(C)C` (some centres not stated), the compound was called inactive. Same read-out and setting: as for `Cc1ccc(S(=O)(=O)Oc2ccc(N=Nc3ccc(-c4ccc(N=Nc5c(O)ccc6cc(S(=O)(=O)O)cc(S(=O)(=O)O)c56)c(C)c4)cc3C)cc2)cc1`, the entry is “inactive”.
